From PubChem BioAssay (NCATS) come the findings set out here.

Assay [1] is described as follows: Cellular Toxicity (caspase-3) Mesangial (AID 660).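 Also: combined caspase 3 and 7 activity read by Caspase-Glo luminescence; cells exposed to compound for 16 h before the caspase read.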 As to conditions: mesangial cells, normalized: DMSO 0%, 100 µM tamoxifen 100%; at 91.7 µM (top of the series). In short, it runs like this:
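Mesangial cells, 1000/well, 5 h settle at 37 °C; compound 16 h, 37 °C; Caspase-Glo 3/7 reagent 20 min RT; luminescence. Norm.: DMSO = 0%, tamoxifen 100 uM = 100%. AC50, Hill fit.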

A short description of assay [2]: Cellular Toxicity (caspase-3) SK-N-SH (AID 661).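 Also: 0% = DMSO basal and 100% = 10 µM staurosporine.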 In a few lines:
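Human neuroblastoma SK-N-SH, 1500 cells/well, 5 hr pre-incubation, then compound 16 hr, 37 °C. Caspase-Glo 3/7 reagent, 1 hr RT, luminescence. Norm. to DMSO/10 uM staurosporine; Hill-fit AC50.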

Assay [3] is described as follows: Cellular Toxicity (caspase-3) H-4-II-E (AID 663).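 Also: cells exposed to compound for 16 hr before readout.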 As to conditions: H-4-II-E rat hepatoma, scaled: DMSO 0%, 100 µM tamoxifen 100%; at 92.2 µM (top of the series). In short, it runs like this: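 Apoptosis induction is scored as increased luminescence from caspase 3/7 substrate cleavage in rat hepatoma H-4-II-E cells exposed to compound for 16 hr. Activity is scaled between DMSO and 100 uM tamoxifen.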

Assay [4] can be described thus: Cellular Toxicity (caspase-3) Hek293 (AID 664).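 Also: cells exposed to compound for 16 h at 37 °C before readout.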 As to conditions: HEK293 caspase-3 activation, DMSO = 0%, 100 µM tamoxifen = 100%; at 92.2 µM (top of the series). In a few lines: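 Cells plated, 5 hr at 37 °C; compounds added; 16 hr at 37 °C; Caspase-Glo 3/7 reagent, 20 min RT; luminescence read. Activation expressed relative to DMSO and 100 uM tamoxifen, AC50 by Hill model.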

Assay [5] in a line: Cellular Toxicity (caspase-3) N2a (AID 665).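 Also: compound exposure lasted 16 h at 37 °C before readout.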 In short, it runs like this:
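N2a cells, 1500/well, 5 h settle at 37 °C; cpd 16 h, 37 °C; Caspase-Glo 3/7, 1 h RT; luminescence. Norm: DMSO = 0, 10 uM staurosporine = 100%. AC50, Hill fit.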

A short description of assay [6]: Cellular Toxicity (caspase-3) NIH 3T3 (AID 666).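 Also: caspase signal read after 16 h compound exposure; 0% = DMSO basal and 100% = 100 µM tamoxifen stimulation.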 In short, it runs like this: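 Luminescence from aminoluciferin released by caspase-3/7 cleavage of a peptide substrate served as read-out. Mouse fibroblast NIH 3T3 cells were exposed to compounds over a concentration range for 16 hours, and AC50 values came from standard Hill modelling.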
A short description of assay [7]: Cellular Toxicity (caspase-3) Renal Proximal Tubule (AID 667).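 Also: cells exposed to compound for 16 hours at 37 °C before detection; 0% = DMSO basal and 100% = 10 µM staurosporine.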 As to conditions: Potency: caspase-3 activation. In short, it runs like this:
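In qHTS format, rat primary proximal tubule cells seeded at 1000 per well are exposed to compounds for 16 hours at 37 °C. An increase in Caspase-Glo 3/7 luminescence indicates caspase activation.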

For assay [8], the target named is Cytochrome P450 3A4 (Homo sapiens) (UniProt P08684). Put plainly: qHTS Assay for Inhibitors and Substrates of Cytochrome P450 3A4 (AID 884). Also: nearly all actives have a fitted effect of over 50% in size. Also: potency is read from the fitted curve at half-maximal effect. In short, it runs like this:
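20 nM human CYP3A4 with 25 uM Luciferin-PPXE (at KM) in 200 mM KPO4, preincubated 10 min with compound; NADPH regeneration started a 60 min RT reaction. Luciferin detected by luminescence, normalized to 57 uM ketoconazole as full inhibition.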
On the technique in general: Quantitative high-throughput screening tests each substance at several concentrations.

Assay [9] can be described thus: Cell Viability - LYMP2-001 (AID 921).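 Also: cells exposed to compound for 24 h at 37 °C; 0% = DMSO only and full inhibition = tetraoctylammonium bromide control wells; nearly all actives have a fitted effect of over 70% in size.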 In a few lines:
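qHTS, 1536-well; lymphoblastoid cells, 24 hr compound, 37 C; ATP by CellTiter-Glo, 30 min RT; luminescence; Hill-fit AC50.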

Assay [10] deals with Cytochrome P450 3A4 (Homo sapiens) (UniProt P08684). Description: qHTS Assay for Activators of Cytochrome P450 3A4 (AID 885). Also: nearly all actives have a fitted effect of over 65% in size. In a few lines: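 Signal was normalized against complete inhibition by 57 uM ketoconazole. The reaction used 20nM CYP3A4 with 25uM Luciferin-PPXE, 10-min compound preincubation and a 60-min NADPH-supported step at RT.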

Values without a mark were called inactive. Results filed as inconclusive are left out. Active and inactive are the calls of the source. Calls follow the shape of the dose curve; as a rule, active = well fitted curve in the direction sought with a large enough effect; inconclusive = small, poorly fitted or top-dose-only effect, or another doubt; inactive = no such curve, though single readings can be large; an effect the other way counts as inactive or inconclusive.

Chain of Cytochrome P450 3A4 (Homo sapiens) (P08684 whole entry, looked up): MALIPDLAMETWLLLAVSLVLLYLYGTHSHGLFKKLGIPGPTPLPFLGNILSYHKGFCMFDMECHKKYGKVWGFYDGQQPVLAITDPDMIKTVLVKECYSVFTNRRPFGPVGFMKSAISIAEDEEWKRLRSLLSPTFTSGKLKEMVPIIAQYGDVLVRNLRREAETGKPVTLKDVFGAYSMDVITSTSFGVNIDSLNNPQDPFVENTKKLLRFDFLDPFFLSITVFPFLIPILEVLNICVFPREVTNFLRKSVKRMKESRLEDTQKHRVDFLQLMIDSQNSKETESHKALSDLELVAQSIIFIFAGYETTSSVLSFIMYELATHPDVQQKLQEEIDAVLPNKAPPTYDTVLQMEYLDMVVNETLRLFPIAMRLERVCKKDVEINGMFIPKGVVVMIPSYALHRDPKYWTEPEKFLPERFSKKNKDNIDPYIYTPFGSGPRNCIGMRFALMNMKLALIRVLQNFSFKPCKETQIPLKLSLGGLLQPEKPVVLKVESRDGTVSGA

As for `ICCc1ccccc1`, the caspase-3 activation in assay [1] was 0.262%; in assay [3], 0.877%; in assay [4] it was 3.13%. Besides, the compound was classed as inactive in assay [2], in [5] and in assay [6]. The Potency result in assay [7], in assay [8] and in [9] was “inactive” in each case.
With `O=C(O[C@@H](C(=O)O)[C@@H](OC(=O)c1ccccc1)C(=O)O)c1ccccc1`, the values for the caspase-3 activation in assay [1], in [3] and in [4] were 0.793%, 0.201% and -0.248%, respectively. In addition, the call in assay [2], in assay [5] and in [6] was inactive. In addition, the Potency entry in assay [7], in assay [8] and in assay [9] was “inactive” throughout.
Take `CC(C)(O)CCC(C)(C)O`: the caspase-3 activation in assay [1] is -1.06%; in assay [3] it was 0.513%; in [4], 5.12%. For the same compound, the outcome in [2], in assay [5] and in [6] was inactive. Further, the Potency result in assay [7], in assay [8] and in assay [9] was “inactive” each time.
For the compound `Cc1ccc2cccnc2c1`, the caspase-3 activation in assay [1] was 0.42%; in assay [3], -0.588%; in [4] it was 5.55%. The result in [2], in assay [5] and in assay [6] was inactive. Also, the Potency entry in assay [7], in assay [8] and in assay [9] was “inactive” each time.
On to `CN(C)CCCCl`, for which the values for the caspase-3 activation in [1], in assay [3] and in assay [4] were -0.558%, 0.431% and -0.527%, respectively. In addition, the call in assay [2], in assay [5] and in [6] was inactive. Moreover, the Potency result in [7], in [8] and in [9] was “inactive” in each case.
On to `OC/C(Br)=C(\Br)CO`, for which the caspase-3 activation in assay [1] was 0.44%; in [3], -0.67%; in assay [4] it was 0.816%. The compound was classed as inactive in assay [2], in assay [5] and in [6]. Further, the Potency result in assay [7], in [8] and in [9] was “inactive” in each case.
With `O=C(Cl)c1ccccc1[N+](=O)[O-]`, the caspase-3 activation was -1.02% in assay [1], 1.33% in assay [3] and 1.55% in [4]. Further, the call in assay [2], in assay [5] and in [6] was inactive. Besides, the Potency entry in assay [7], in assay [8] and in [9] was “inactive” in each case.
As to `CC(=O)c1cccc([N+](=O)[O-])c1`, the results for the caspase-3 activation in assay [1], in assay [3] and in assay [4] were 1.01%, -1.03% and 2.43%, respectively. Also, the compound was classed as inactive in [2], in assay [5] and in assay [6]. In addition, the Potency result in assay [7], in [8] and in assay [9] was “inactive” in each case.
In the case of `CC(C=O)Cc1ccc(C(C)(C)C)cc1` (stereo unspecified), the caspase-3 activation in assay [1] is 0.925%; in assay [3], 0.297%; in assay [4], -0.395%. For the same compound, the result in [2], in assay [5] and in assay [6] was inactive. The Potency result in [7], in assay [8] and in assay [9] was “inactive” each time.
`O=C(O)c1ccc(CO)o1`: the caspase-3 activation in [1] was -0.701%; in [3], 0.706%; in [4] it was -0.635%. Besides, the result in assay [2], in assay [5] and in assay [6] was inactive. Besides, the Potency result in assay [7] and in assay [8] was “inactive” each time.
Consider `CCCCOCCOCCOCCCC`, for which the caspase-3 activation in assay [1] is -0.157%; in [3], -0.168%; in assay [4] it was -0.809%. Besides, the compound was called inactive in assay [2], in assay [5] and in assay [6]. For the same compound, the Potency entry in assay [7], in assay [8] and in assay [9] was “inactive” each time.
As for `CNc1ccc([N+](=O)[O-])cc1`, the caspase-3 activation in assay [1] was 0.0307%; in [3], 0.918%; in assay [4], -2.51%. The result in assay [2], in assay [5] and in assay [6] was inactive. The Potency entry in assay [7], in [8] and in assay [9] was “inactive” throughout.
Regarding `O=C1C=CCCC1`, the caspase-3 activation in assay [1] was -1.96%; in assay [3] it was 0.0441%; in [4], 3.14%. In addition, the result in assay [2], in assay [5] and in assay [6] was inactive. Also, the Potency entry in assay [7], in assay [8] and in [9] was “inactive” in each case.
With `FC(F)(F)c1ccccc1Cl`, the caspase-3 activation in assay [1] is 1.05%; in [3], 0.997%; in [4], -1.13%. Besides, the result in assay [2], in assay [5] and in assay [6] was inactive. In addition, the Potency result in [7], in [8] and in assay [9] was “inactive” in each case.
As for `O=C1NC(=O)c2cc([N+](=O)[O-])ccc21`, the caspase-3 activation in assay [1] is -0.781%; in assay [3], -0.832%; in assay [4], -0.133%. Also, the result in assay [2], in assay [5], in [6] and in assay [10] was inactive. Also, the Potency result in [7] and in assay [9] was “inactive” throughout. Moreover, the Potency in assay [8] was 15.8 µM (active).
As for `COCCOC(=O)c1ccccc1C(=O)OCCOC`, the caspase-3 activation in assay [1] is 1.04%; in [3], 0.176%; in [4], 0.308%. The outcome in assay [2], in assay [5] and in assay [6] was inactive. Also, the Potency entry in assay [7], in assay [8] and in [9] was “inactive” in each case.
`CC(=O)c1nccs1`: the figures for the caspase-3 activation in assay [1], in [3] and in [4] were 0.103%, 1.15% and 4.27%, respectively. For the same compound, the outcome in assay [2], in assay [5] and in assay [6] was inactive. Further, the Potency result in [7], in assay [8] and in assay [9] was “inactive” throughout.
Turning to `CC(=O)c1ccccn1`, the caspase-3 activation in assay [1] is 0.864%; in assay [3], 1.68%; in assay [4] it was 0.0845%. The compound was classed as inactive in assay [2], in [5] and in assay [6]. The Potency result in assay [7], in assay [8] and in assay [9] was “inactive” in each case.
As to `CC(C)CCOC(=O)/C=C/c1ccccc1`, the caspase-3 activation in [1] was 0.297%; in [3], 1.34%; in assay [4], 1.37%. Besides, the call in [2], in assay [5] and in assay [6] was inactive. Moreover, the Potency result in [7], in assay [8] and in assay [9] was “inactive” throughout.
As to `Cc1cccc(Br)c1`, the caspase-3 activation is -0.167% in assay [1], 0.836% in [3] and -1.49% in [4]. Further, the compound was classed as inactive in [2], in assay [5] and in assay [6]. Further, the Potency entry in assay [7], in assay [8] and in assay [9] was “inactive” throughout.
For `O=P(O)(OCc1ccccc1)OCc1ccccc1`, the caspase-3 activation is -0.354% in assay [1], 1.06% in assay [3] and -1.18% in assay [4]. Further, the call in assay [2], in assay [5] and in assay [6] was inactive. Moreover, the Potency result in assay [7], in assay [8] and in [9] was “inactive” throughout.
Consider `C=CCCCC`, for which the caspase-3 activation in assay [1] was -0.265%; in assay [3], 0.498%; in assay [4], 1.21%. Further, the outcome in assay [2], in assay [5] and in assay [6] was inactive. Besides, the Potency result in assay [7], in assay [8] and in assay [9] was “inactive” throughout.
With `C=CCOC(=O)CCCCCCCC`, the caspase-3 activation in [1] is 0.626%; in assay [3], -0.694%; in assay [4], 1.74%. The outcome in [2], in assay [5] and in assay [6] was inactive. Further, the Potency entry in assay [7], in assay [8] and in assay [9] was “inactive” throughout.
For the compound `Nc1nc(CC(=O)O)cs1`, the figures for the caspase-3 activation in assay [1], in assay [3] and in assay [4] were 0.647%, 0.956% and -1.7%, respectively. For the same compound, the outcome in assay [2], in [5] and in assay [6] was inactive. Besides, the Potency result in assay [7], in assay [8] and in assay [9] was “inactive” in each case.
